The source of these data is the supplement of paper PMC12067093, “Discovery and optimisation of a covalent ligand for TRIM25 and its application to targeted protein ubiquitination” (Chemical Science, 2025).

Compound in this test: CC1Cc2ccccc2N1C(=O)C1CCCN(C1)C(=O)CCl (mixture of isomers) [TRIM25 ligand 11 (diastereomer mixture)]
The test can be described thus: probe-labelled cysteine peptide fold change vs DMSO (competition) (log2 fold change); higher = less target engagement (more negative = stronger competition). The settings on record: THP-1, incubation time: 4 h.

Targets with the largest changes are over-represented here; the source holds about 21,000 in all.
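Note: competitive chemoproteomic profiling in live THP-1 cells with an iodoacetamide desthiobiotin (IA-DTB) probe, comparing probe-labelled peptide intensities in compound-treated cells against DMSO-treated controls.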

Chain of UniProt O00116 (O00116 whole entry, looked up): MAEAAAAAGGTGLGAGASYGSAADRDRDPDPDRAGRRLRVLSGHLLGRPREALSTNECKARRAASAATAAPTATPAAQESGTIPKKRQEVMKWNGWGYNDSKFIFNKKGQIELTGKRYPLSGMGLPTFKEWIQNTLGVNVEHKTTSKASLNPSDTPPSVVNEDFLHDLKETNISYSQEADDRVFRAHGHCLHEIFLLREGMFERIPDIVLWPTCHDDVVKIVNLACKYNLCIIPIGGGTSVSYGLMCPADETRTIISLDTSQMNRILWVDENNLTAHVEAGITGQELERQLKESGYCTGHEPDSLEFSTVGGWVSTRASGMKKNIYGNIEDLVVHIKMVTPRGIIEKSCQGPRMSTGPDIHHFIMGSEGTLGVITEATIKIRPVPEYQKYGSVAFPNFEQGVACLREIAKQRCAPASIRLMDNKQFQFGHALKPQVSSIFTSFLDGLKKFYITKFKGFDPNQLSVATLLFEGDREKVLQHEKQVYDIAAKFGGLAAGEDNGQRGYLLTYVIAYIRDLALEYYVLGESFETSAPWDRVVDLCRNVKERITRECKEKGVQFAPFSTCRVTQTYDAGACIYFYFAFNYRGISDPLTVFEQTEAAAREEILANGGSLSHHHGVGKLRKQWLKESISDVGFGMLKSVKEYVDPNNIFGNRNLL
Chain of UniProt P25705 (P25705 whole entry, looked up): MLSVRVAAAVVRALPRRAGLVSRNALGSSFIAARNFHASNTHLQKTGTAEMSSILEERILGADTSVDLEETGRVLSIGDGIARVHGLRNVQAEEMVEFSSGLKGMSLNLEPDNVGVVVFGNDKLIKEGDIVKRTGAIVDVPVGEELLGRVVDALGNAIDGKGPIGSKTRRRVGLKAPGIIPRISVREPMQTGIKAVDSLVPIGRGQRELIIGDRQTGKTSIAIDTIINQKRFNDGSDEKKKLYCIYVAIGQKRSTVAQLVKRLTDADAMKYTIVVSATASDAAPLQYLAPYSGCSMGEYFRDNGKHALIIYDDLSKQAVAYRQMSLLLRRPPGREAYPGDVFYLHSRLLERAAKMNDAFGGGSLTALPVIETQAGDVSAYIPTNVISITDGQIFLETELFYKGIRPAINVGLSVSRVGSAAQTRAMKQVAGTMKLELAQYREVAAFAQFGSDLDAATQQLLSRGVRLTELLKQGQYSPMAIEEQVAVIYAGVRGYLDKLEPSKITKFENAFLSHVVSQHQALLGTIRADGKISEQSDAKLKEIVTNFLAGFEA
Chain of UniProt P42331 (P42331 whole entry, looked up): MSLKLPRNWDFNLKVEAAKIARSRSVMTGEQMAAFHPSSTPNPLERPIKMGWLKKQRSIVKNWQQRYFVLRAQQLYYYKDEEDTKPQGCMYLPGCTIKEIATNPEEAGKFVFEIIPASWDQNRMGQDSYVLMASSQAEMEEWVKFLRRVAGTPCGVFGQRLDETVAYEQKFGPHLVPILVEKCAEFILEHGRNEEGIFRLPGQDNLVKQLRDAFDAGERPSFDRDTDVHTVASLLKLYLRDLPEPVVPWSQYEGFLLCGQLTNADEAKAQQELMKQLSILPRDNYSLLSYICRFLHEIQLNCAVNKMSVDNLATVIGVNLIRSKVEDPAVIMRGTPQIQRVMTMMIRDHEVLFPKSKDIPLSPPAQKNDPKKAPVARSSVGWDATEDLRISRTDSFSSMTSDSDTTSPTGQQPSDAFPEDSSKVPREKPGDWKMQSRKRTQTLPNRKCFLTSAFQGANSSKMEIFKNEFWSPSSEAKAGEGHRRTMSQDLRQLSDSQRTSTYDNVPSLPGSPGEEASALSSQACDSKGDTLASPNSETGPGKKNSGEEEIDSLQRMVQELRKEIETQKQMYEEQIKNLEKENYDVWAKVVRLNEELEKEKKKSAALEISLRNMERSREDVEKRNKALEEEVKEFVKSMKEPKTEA
Chain of UniProt O14497 (O14497 whole entry, looked up): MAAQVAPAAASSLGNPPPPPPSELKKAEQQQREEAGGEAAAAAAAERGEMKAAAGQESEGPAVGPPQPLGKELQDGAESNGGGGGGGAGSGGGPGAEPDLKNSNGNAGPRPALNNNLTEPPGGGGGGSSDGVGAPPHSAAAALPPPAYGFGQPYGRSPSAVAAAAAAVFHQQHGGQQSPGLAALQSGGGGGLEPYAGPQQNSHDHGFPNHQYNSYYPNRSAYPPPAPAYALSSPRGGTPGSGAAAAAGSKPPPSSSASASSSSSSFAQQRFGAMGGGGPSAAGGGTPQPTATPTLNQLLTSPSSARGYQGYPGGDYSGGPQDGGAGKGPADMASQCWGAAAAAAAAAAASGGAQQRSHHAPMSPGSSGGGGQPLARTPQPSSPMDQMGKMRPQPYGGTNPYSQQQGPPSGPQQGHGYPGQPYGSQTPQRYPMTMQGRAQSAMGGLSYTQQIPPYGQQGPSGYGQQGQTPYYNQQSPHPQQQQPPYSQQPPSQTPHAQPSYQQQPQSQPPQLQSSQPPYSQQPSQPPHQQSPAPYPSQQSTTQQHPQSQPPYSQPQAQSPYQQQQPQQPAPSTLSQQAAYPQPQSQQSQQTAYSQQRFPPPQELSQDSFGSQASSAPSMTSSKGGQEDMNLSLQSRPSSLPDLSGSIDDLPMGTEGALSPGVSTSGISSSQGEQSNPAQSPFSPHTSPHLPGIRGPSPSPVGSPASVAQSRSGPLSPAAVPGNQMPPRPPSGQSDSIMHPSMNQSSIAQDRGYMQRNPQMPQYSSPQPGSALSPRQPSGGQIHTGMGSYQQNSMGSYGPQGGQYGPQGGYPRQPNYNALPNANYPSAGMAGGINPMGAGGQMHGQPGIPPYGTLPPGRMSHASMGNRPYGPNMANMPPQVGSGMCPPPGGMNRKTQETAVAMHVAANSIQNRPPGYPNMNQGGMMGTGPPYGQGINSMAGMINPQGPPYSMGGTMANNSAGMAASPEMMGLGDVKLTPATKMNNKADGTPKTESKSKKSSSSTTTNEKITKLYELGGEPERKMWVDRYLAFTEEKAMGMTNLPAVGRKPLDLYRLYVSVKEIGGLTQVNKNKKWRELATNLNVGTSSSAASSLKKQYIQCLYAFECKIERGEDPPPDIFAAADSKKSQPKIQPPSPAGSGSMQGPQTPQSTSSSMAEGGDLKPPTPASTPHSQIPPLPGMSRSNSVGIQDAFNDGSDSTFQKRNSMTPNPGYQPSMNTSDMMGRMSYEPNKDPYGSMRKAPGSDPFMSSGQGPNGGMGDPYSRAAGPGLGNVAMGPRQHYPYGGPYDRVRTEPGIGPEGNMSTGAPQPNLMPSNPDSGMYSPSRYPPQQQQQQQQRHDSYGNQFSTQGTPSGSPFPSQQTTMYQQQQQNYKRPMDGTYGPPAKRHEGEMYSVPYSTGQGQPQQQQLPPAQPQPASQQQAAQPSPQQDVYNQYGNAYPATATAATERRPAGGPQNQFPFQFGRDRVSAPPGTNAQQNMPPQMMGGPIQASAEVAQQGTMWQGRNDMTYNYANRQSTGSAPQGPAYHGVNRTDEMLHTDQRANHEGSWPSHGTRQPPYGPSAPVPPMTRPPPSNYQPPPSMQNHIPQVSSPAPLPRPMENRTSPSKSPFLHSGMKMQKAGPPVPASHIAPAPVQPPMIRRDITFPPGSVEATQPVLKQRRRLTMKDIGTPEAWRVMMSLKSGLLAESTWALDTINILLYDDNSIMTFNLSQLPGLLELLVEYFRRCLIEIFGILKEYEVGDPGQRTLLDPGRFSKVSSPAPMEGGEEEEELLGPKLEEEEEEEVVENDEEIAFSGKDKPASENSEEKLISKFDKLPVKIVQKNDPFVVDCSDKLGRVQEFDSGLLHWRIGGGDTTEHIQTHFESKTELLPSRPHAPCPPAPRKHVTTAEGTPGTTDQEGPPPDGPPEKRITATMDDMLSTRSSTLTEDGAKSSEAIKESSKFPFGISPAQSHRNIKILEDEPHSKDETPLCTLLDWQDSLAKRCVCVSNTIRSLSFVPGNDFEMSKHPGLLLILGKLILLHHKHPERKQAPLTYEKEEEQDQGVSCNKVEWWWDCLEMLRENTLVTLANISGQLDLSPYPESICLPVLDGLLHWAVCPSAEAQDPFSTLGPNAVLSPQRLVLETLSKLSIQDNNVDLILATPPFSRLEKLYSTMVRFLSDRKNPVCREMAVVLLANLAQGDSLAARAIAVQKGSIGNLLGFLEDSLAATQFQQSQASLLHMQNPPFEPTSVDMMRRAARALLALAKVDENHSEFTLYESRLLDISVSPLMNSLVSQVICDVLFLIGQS
Chain of UniProt P62330 (P62330 whole entry, looked up): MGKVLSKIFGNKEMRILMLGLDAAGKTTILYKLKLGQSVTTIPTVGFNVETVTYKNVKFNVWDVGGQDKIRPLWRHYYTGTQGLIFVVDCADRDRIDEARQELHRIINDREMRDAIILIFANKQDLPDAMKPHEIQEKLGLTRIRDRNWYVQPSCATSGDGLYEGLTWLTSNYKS
Chain of UniProt P32121 (P32121 whole entry, looked up): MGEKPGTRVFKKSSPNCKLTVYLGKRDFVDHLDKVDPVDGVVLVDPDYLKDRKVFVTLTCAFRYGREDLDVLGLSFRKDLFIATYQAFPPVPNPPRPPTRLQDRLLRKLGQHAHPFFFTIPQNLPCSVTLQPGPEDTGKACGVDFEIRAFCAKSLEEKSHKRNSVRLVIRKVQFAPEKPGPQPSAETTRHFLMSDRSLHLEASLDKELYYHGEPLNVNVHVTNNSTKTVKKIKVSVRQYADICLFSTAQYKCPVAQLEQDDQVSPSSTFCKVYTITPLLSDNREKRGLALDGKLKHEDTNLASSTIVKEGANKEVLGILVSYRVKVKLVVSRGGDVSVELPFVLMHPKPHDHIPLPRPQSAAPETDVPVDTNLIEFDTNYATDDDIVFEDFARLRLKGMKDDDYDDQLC
Chain of UniProt Q99766 (Q99766 whole entry, looked up): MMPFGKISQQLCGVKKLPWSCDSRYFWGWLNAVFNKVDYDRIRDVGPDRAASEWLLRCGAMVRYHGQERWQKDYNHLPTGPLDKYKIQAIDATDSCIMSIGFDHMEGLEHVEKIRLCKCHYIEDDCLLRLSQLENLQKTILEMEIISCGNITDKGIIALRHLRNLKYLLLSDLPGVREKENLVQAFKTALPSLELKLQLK
Chain of UniProt Q9NYG5 (Q9NYG5 whole entry, looked up): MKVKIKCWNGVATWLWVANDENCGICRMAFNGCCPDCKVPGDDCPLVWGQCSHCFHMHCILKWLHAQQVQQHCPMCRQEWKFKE

Take “ARRB2_P32121_270_CPVAQLEQDDQVSPSSTFCK (UniProt P32121)”: the “probe-labelled cysteine peptide fold change” value is, setting by setting: (10 µM) 0.677; (50 µM) 0.57.
The like results for “ATIC_P31939_101_VVACNLYPFVK (UniProt P31939)” were, in that order, -0.0132 and 0.0726.
Consider “AHRR_A9YTQ3_485_DVGEDQVHPPLCHFPQR (UniProt A9YTQ3)”, for which the “probe-labelled cysteine peptide fold change” value (10 µM) is 0.678 and the “probe-labelled cysteine peptide fold change” value (50 µM) amounted to 0.583.
For the target “AKAP17A_Q02040_17_AAATIVHDTSEAVELCPAYGLYLK (UniProt Q02040)”, the “probe-labelled cysteine peptide fold change” value runs as follows: (10 µM) 0.583; (50 µM) 0.399.
“ARF6_P62330_90_HYYTGTQGLIFVVDCADRDRIDEAR (UniProt P62330)”: the “probe-labelled cysteine peptide fold change” value reads like this: (10 µM) -0.368; (50 µM) 0.0425.
For “AMPD2_Q01433_107_SLPGPAPCLK (UniProt Q01433)”, the “probe-labelled cysteine peptide fold change” value reads like this: (10 µM) -0.11; (50 µM) -0.295.
In the case of “ANKRD10_Q9NXR5_140_SGSLECISALVANGAHVDLR (UniProt Q9NXR5)”, the “probe-labelled cysteine peptide fold change” value is -0.314 (10 µM) and -0.119 (50 µM).
In the case of “ASMTL_O95671_274_AEAGEAGQATAEAECHR (UniProt O95671)”, the “probe-labelled cysteine peptide fold change” value runs as follows: (10 µM) -0.103; (50 µM) -0.158.
On to “APTX_Q7Z2E3_161_DAAQEAEAGTGLEPGSNSGQCSVPLK (UniProt Q7Z2E3)”, for which the “probe-labelled cysteine peptide fold change” value runs as follows: (10 µM) 0.282; (50 µM) -0.342.
For “ARPC1B_O15143_227_VAWVSHDSTVCLADADK (UniProt O15143)”, the “probe-labelled cysteine peptide fold change” value amounted to 0.316 (10 µM) and 0.0213 (50 µM).
Take “AGPS_O00116_226_IVNLACK (UniProt O00116)”: the “probe-labelled cysteine peptide fold change” value came out at 0.221 (10 µM) and 0.311 (50 µM).
In the case of “ATF6_P18850_321_ESACQSR<|>ATF6B_Q99941_340_ESACQSR (UniProt Q99941+P18850)”, the “probe-labelled cysteine peptide fold change” value was found to be 0.753 (10 µM) and 1.73 (50 µM).
As to “ATP5S_Q99766_134_CHYIEDDCLLR (UniProt Q99766)”, the “probe-labelled cysteine peptide fold change” value was -0.0886 (10 µM) and 0.0874 (50 µM).
As for “ALG11_Q2TAA5_72_NQMVIAFFHPYCNAGGGGER (UniProt Q2TAA5)”, the “probe-labelled cysteine peptide fold change” value was -0.0377 (10 µM) and -0.618 (50 µM).
The like results for “BIN2_Q9UBW5_205_IGCYVTIFQNISNLR (UniProt Q9UBW5)” were, in that order, 0.21 and 0.194.
Take “ATP6V1A_P38606_138_WDFTPCK (UniProt P38606)”: the “probe-labelled cysteine peptide fold change” value reads like this: (10 µM) -0.198; (50 µM) -0.819.
As for “ANAPC11_Q9NYG5_76_WLHAQQVQQHCPMCR (UniProt Q9NYG5)”, the “probe-labelled cysteine peptide fold change” value (10 µM) was -0.122 and the “probe-labelled cysteine peptide fold change” value (50 µM) was 0.153.
Regarding “ARHGAP25_P42331_154_VAGTPCGVFGQR (UniProt P42331)”, the “probe-labelled cysteine peptide fold change” value by setting is: (10 µM) 0.0288; (50 µM) -0.103.
On the same counts, the results for “ANTXR1_Q9H6X2_257_VLCSFK (UniProt Q9H6X2)” are 0.067 and 0.257.
For “AIP_O00170_78_LPVWETIVCTMR (UniProt O00170)”, the “probe-labelled cysteine peptide fold change” value runs as follows: (10 µM) -0.126; (50 µM) 1.17.
Consider “ARHGAP45_Q92619_528_SATISYYQMMHMQTAPLPVHFQMLCESSK (UniProt Q92619)”, for which the “probe-labelled cysteine peptide fold change” value is, setting by setting: (10 µM) -0.132; (50 µM) -0.236.
Turning to “ARID1A_O14497_2043_EEEQDQGVSCNK (UniProt O14497)”, the “probe-labelled cysteine peptide fold change” value is, setting by setting: (10 µM) 0.662; (50 µM) 0.268.
“AKAP8_O43823_392+395_IQFACSVCK (UniProt O43823)”: the “probe-labelled cysteine peptide fold change” value was -0.0142 (10 µM) and 0.0345 (50 µM).
The like results for APOH_P02749_124_CTEEGK (UniProt P02749) were, in that order, 0.632 and 0.551.
With “BCAT1_P54687_338_EMFGSGTACVVCPVSDILYK (UniProt P54687)”, the “probe-labelled cysteine peptide fold change” value came to 0.15 (10 µM) and 0.0428 (50 µM).
Regarding “ANKRD50_Q9ULJ7_113_QALAFHFCK (UniProt Q9ULJ7)”, the “probe-labelled cysteine peptide fold change” value came out at 0.472 (10 µM) and 0.778 (50 µM).
On to “AP2A1_O95782_492_TVFEALQAPACHENMVK (UniProt O95782)”, for which the “probe-labelled cysteine peptide fold change” value worked out at 0.179 (10 µM) and 0.0904 (50 µM).
In the case of “ATP5F1A_P25705_244_KLYCIYVAIGQK (UniProt P25705)”, the “probe-labelled cysteine peptide fold change” value by setting is: (10 µM) -0.433; (50 µM) 0.0534.
Consider “ASAP1_Q9ULH1_652_QTALGNTVLHYCSMYSKPECLK (UniProt Q9ULH1)”, for which the “probe-labelled cysteine peptide fold change” value worked out at 0.0362 (10 µM) and 0.157 (50 µM).
“ARFGEF2_Q9Y6D5_76_YFLPFELACQSK<|>ARFGEF1_Q9Y6D6_88_YFLPFELACQSK (UniProt Q9Y6D6+Q9Y6D5)”: the “probe-labelled cysteine peptide fold change” value was -0.179 (10 µM) and -0.147 (50 µM).
For “ANXA11_P50995_384_FNAVLCSR (UniProt P50995)”, the “probe-labelled cysteine peptide fold change” value by setting is: (10 µM) -0.0174; (50 µM) -0.0325.
As for “ARPC1B_O15143_26_TQIAICPNNHEVHIYEK (UniProt O15143)”, the “probe-labelled cysteine peptide fold change” value by setting is: (10 µM) 0.062; (50 µM) 0.00851.
For the target “ARSA_P15289_493_GEDPALQICCHPGCTPR (UniProt P15289)”, the “probe-labelled cysteine peptide fold change” value stood at 0.139 (10 µM) and 0.309 (50 µM).
